An excerpt weighted towards active compounds, which were near 7.1% of everything screened.
PINK1 modulator = modulators of PINK1 expression | 410,000 tested, 0.2% active | PINK1 immunofluorescence, high-content cytometry, 24 h | Potency, µM (titrated, usually from 76.6 µM), for inactives: top-dose activation (PINK1 increase), actives largely listed as activators | AID 624263; active means well fitted activation curve with a large enough effect; inconclusive means small, poorly fitted or top-dose-only effect; cell line not stated here; further: potency means the concentration at half of the fitted maximal effect; % of control where 0% means no effect; nearly all actives have a fitted effect of over 65% in size
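Stable cell line treated 24 h with compounds at 5 concentrations (CCCP controls), then fixed and immunostained for PINK1 plus nuclear and cell stains; PINK1 immunofluorescence quantified by laser-scanning microplate cytometry.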
MCF10A rerep = inducers of DNA re-replication in MCF 10A breast cells. MCF 10A DNA re-replication, Hoechst nuclear intensity, 48 h. Potency, µM (top dose mostly 46.1 µM), without a hit: top-dose activity, positive = re-replication, usual class: activators. 350,000 tested, 2.9% active. AID 624296; further: potency means the concentration at half of the fitted maximal effect; % of control where 0% means no effect; nearly all actives have a fitted effect of over 50% in size
ATXN viability = cell viability loss in ATXN counter-screen; S2 cells (HEK-293 line with an ATXN2-luciferase reporter) viability, CellTiter-Fluor protease fluorescence, 24 h; Potency, µM (highest dose often 56.7 µM), hits mostly cytotoxic; 400,000 tested, 0.49% active; further: potency means the concentration at half of the fitted maximal effect; nearly all actives have a fitted effect of over 40% in size
IL-1B inflam inh = inflammasome signaling inhibition, IL-1 beta readout; THP-1 LPS/ATP IL-1B secretion, AlphaLISA, 16 h; stronger effect = lower value; activity change, % at 57.5 µM; 360,000 tested, 4.7% active; AID 743279; in the data active means activity change below about -50%; inconclusive means mostly about -30% to -49%; further: on the % scale 0 is the no-effect control and ±100 the full control effect
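Secreted IL-1B measured by AlphaLISA bead assay after 16 h compound exposure of THP-1 cells; compounds (final up to 57.5 uM) added 1 h before LPS (250 ng/mL) and ATP (1.25 mM) stimulation; lower signal means less secretion.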
SW480 rerep = DNA re-replication induction in SW480 cells. SW480 DNA re-replication, Hoechst DNA content imaging, 48 h. Potency, µM (top dose mostly 46.1 µM), for the others: at the top dose re-replication activation, most hits filed as activators. 340,000 tested, 1.8% active; further: potency means the concentration at half of the fitted maximal effect; % of control where 0% means no effect; nearly all actives have a fitted effect of over 55% in size
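Compounds, transferred as 23 nL by pin tool, were incubated with cells for 48 hr; DNA content per nucleus was then quantified by Hoechst staining and fluorescence plate imaging.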
ATXN2 expr inh = inhibitors of ATXN2 expression; HEK-293 ATXN2-luciferase reporter, luminescence, 24 h; Potency, µM (highest dose often 57 µM), for the others: top-dose activity change, negative = inhibition, most hits filed as inhibitors; 360,000 tested, 0.72% active; further: potency means the concentration at half of the fitted maximal effect; on the % scale 0 is the no-effect control and ±100 the full control effect; nearly all actives have a fitted effect of over 55% in size
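ATXN2-luciferase reporter cells (luciferase flanked by upstream and downstream ATXN2 gene portions) were treated 24 h at 37 °C with compounds at up to 57 uM. SteadyGlo luminescence gave expression; GF-AFC fluorescence gave viability.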
An asterisk follows results filed as active; [ ] = another dose, or the depositor's remark. Unless noted, the call rests on the fitted dose curve; in most records, active means well fitted curve in the direction sought with a large enough effect; inconclusive means small, poorly fitted or top-dose-only effect, or another doubt; inactive means no such curve, though single readings can be large; an effect the other way counts as inactive or inconclusive.

What do the screens show for `COc1ccc(-c2ccc(C(=O)NCc3cccs3)c3occc23)c(C)c1`?
PINK1 modulator: 2.0%; ATXN viability: inactive; IL-1B inflam inh: -22.5; ATXN2 expr inh: -27.3%

What do the screens show for `CCOc1ccc(CNC(=O)c2cc3cc(S(=O)(=O)N4CCCCC4)ccc3n2C)cc1`?
PINK1 modulator: 2.9%

How did Clc1ccccc1Cn1c(/C=C/c2ccco2)nc2ccccc21 do in these assays?
PINK1 modulator: 9.1%; MCF10A rerep: 18.4µM*; ATXN viability: inactive; IL-1B inflam inh: inconclusive; ATXN2 expr inh: -31.0%

What do the screens show for `CCCCC(=O)NC(c1ccc(Cl)cc1)c1ccc2cccnc2c1O` (configuration not stated)?
PINK1 modulator: 5.8%; MCF10A rerep: 11.6µM*; ATXN viability: inactive; IL-1B inflam inh: 156.0; SW480 rerep: 1.03µM*; ATXN2 expr inh: 7.94µM*

How did COc1ccc(N2CCN(C(=O)Cc3noc4ccc(C)cc34)CC2)cc1 do in these assays?
PINK1 modulator: 1.6%; ATXN viability: inactive; ATXN2 expr inh: -2.8%

Results for Cc1cccc(CN2CCCC(C(=O)c3ccc4c5c(cccc35)CC4)C2)n1 (configuration not stated) ?
PINK1 modulator: inconclusive; MCF10A rerep: inconclusive; ATXN viability: inactive; IL-1B inflam inh: -27.6; SW480 rerep: inconclusive; ATXN2 expr inh: -34.9%

What do the screens show for `Cc1cc(C(=O)N2CCC(Cc3ccccc3)CC2)c(C)o1`?
PINK1 modulator: 3.6%; MCF10A rerep: 7.2%; ATXN viability: inactive; IL-1B inflam inh: -87.2*; SW480 rerep: 2.5%; ATXN2 expr inh: inconclusive

How did Cc1cccn2c(=O)c3cc(C(=O)NCC4CCCO4)c(=N)n(CCN4CCOCC4)c3nc12 (configuration not stated) do in these assays?
PINK1 modulator: 0.0%; MCF10A rerep: 14.6µM*; ATXN viability: inactive; IL-1B inflam inh: -50.6*; SW480 rerep: 16.4µM*; ATXN2 expr inh: -10.5%

Results for O=C1CC(/C=C/c2ccncc2)=Nc2ccccc2N1 ?
PINK1 modulator: 1.0%; MCF10A rerep: inconclusive; ATXN viability: inconclusive; SW480 rerep: 16.4µM*; ATXN2 expr inh: 19.8%[11.3 µM]

How did Cc1ccc(-n2nnnc2Sc2nc([N+](=O)[O-])nn2C)c(C)c1 do in these assays?
PINK1 modulator: -1.1%; MCF10A rerep: 0.9%; ATXN viability: inactive; IL-1B inflam inh: inconclusive; SW480 rerep: inconclusive; ATXN2 expr inh: -1.3%

What do the screens show for `COc1cc(=O)n2c(c1C(=O)N(C)Cc1nonc1C)CCN(Cc1ccc(F)cc1)CC2`?
PINK1 modulator: -0.2%; ATXN viability: inactive

Results for COc1ccc(C(=O)c2sc3nc(C)cc(-c4cccs4)c3c2N)cc1OC ?
PINK1 modulator: 3.6%; MCF10A rerep: 5.17µM*; IL-1B inflam inh: -79.8*; SW480 rerep: inconclusive; ATXN2 expr inh: -28.2%

What do the screens show for `CCOc1ccc(Oc2ccc(C(F)(F)F)cc2N)cc1`?
PINK1 modulator: 2.5%; MCF10A rerep: 27.1%; ATXN viability: inactive; IL-1B inflam inh: -17.6; SW480 rerep: inconclusive; ATXN2 expr inh: 20.5%

What do the screens show for `O=[N+]([O-])c1ccc(N2CCN(c3ccccc3O)CC2)cc1`?
PINK1 modulator: 1.0%; MCF10A rerep: -0.8%; ATXN viability: inactive; IL-1B inflam inh: -76.1*; SW480 rerep: -3.8%; ATXN2 expr inh: 14.2%

Results for COc1ccc(-c2nn3c(C4CCCCC4)nnc3s2)cc1OC ?
PINK1 modulator: -1.7%; MCF10A rerep: 4.8%; ATXN viability: inactive; IL-1B inflam inh: -13.4; SW480 rerep: -2.5%; ATXN2 expr inh: -4.3%

Results for CCc1ccc2occ(CC(=O)NCc3ccccc3)c2c1 ?
PINK1 modulator: 6.8%; ATXN viability: inactive; ATXN2 expr inh: 15.0%

How did CC(C)Oc1ccc(CNC(=O)CC(c2ccccc2)c2cc(Cl)ccc2O)cc1 (configuration not stated) do in these assays?
PINK1 modulator: -0.4%[38.3 µM]; MCF10A rerep: inconclusive; ATXN viability: inconclusive; IL-1B inflam inh: inconclusive; SW480 rerep: 18.2%; ATXN2 expr inh: inconclusive

How did COc1ccc(/C=C2\SC(=S)N(CCC(=O)Nc3ccc(O)cc3)C2=O)cc1 do in these assays?
PINK1 modulator: -0.2%; MCF10A rerep: inconclusive; ATXN viability: inactive; IL-1B inflam inh: 16.2; SW480 rerep: 0.5%; ATXN2 expr inh: 5.5%

Results for CCOC(=O)COc1ccc(Br)cc1/C=C1\SC(N)=NC1=O ?
PINK1 modulator: -0.1%; MCF10A rerep: 4.5%; ATXN viability: inactive; IL-1B inflam inh: -4.8; SW480 rerep: 0.0%

What do the screens show for `O=C(CSc1nn(-c2ccc(F)cc2)c(=S)s1)N1CCN(C(=O)c2ccco2)CC1`?
MCF10A rerep: inconclusive; ATXN viability: inactive; IL-1B inflam inh: -79.1*; SW480 rerep: inconclusive; ATXN2 expr inh: -11.8%

Results for COc1ccc(/C=C2\CCC(C3CCCC3)C2=O)cc1 (configuration not stated) ?
PINK1 modulator: 5.9%; MCF10A rerep: -8.5%; ATXN viability: inactive; IL-1B inflam inh: 0.5; SW480 rerep: -0.7%; ATXN2 expr inh: 94.5%

Results for Cc1ccccc1S(=O)(=O)N1[C@@H](c2ccc(Cl)cc2)C(C(=O)O)=CC[C@H]1c1ccc(Cl)cc1 ?
PINK1 modulator: -1.2%; MCF10A rerep: 16.4µM*; ATXN viability: inactive; IL-1B inflam inh: 29.7; SW480 rerep: 1.7%; ATXN2 expr inh: -10.1%

Results for O=[N+]([O-])c1cccc(N/N=C/c2ccc(N3CCOCC3)cc2)c1 ?
PINK1 modulator: -1.9%; MCF10A rerep: inconclusive; ATXN viability: inconclusive; IL-1B inflam inh: -63.3*; SW480 rerep: inconclusive; ATXN2 expr inh: inconclusive

How did O=C(CCn1cnc(-c2ccccc2)c1-c1ccccc1)N/N=C/c1ccccc1O do in these assays?
PINK1 modulator: 1.7%; MCF10A rerep: 4.61µM*; ATXN viability: inconclusive; IL-1B inflam inh: 230.0; SW480 rerep: 9.2µM*; ATXN2 expr inh: inconclusive

Results for CCOc1cccc(C(=O)Nc2ccc3ccccc3c2)c1 ?
PINK1 modulator: -0.7%; MCF10A rerep: 16.3%; ATXN viability: inactive; IL-1B inflam inh: -17.3; SW480 rerep: 24.1%; ATXN2 expr inh: 5.3%

How did COC(=O)c1cc(NC(=S)Nc2cc(Cl)cc(Cl)c2)cc(C(=O)OC)c1 do in these assays?
PINK1 modulator: inconclusive; MCF10A rerep: inconclusive; ATXN viability: inactive; IL-1B inflam inh: -81.4*; SW480 rerep: -0.4%; ATXN2 expr inh: -37.4%

Results for CN(C)CCC1(C2=CCCC2)CC/C(=C/c2ccc(Cl)cc2)C1=O (configuration not stated) ?
PINK1 modulator: -2.0%; MCF10A rerep: inconclusive; ATXN viability: inconclusive; IL-1B inflam inh: -111.4*; SW480 rerep: inconclusive; ATXN2 expr inh: inconclusive

What do the screens show for `Cc1ccc(S(=O)(=O)Nc2ccc3c(c2)CC(=O)N([C@H](C)CO)C[C@@H](C)[C@H](CN(C)Cc2ccc(-c4ccccc4)cc2)O3)cc1`?
PINK1 modulator: 8.5%; MCF10A rerep: inconclusive; ATXN viability: 22.4µM*; IL-1B inflam inh: -26.4; SW480 rerep: -11.2%[9.22 µM]; ATXN2 expr inh: inconclusive
